A selection: hits, their analogues and other compounds. The true share with any hit is near 2.4%.
M1 PAM parental – nonselective calcium activators in parental CHO-K1 cells, primary screen, counter-screen for M1 PAM project, cell-based, Fluo-8 calcium fluorescence, full deck, 1536-well; 360,000 tested, 0.02% active; ATP EC20; 0% at ATP EC20, 100% at ATP max; AID 602247, 2012; activation, % at 3 µM;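 active = activation above the run cutoff, the mean activation of all test compounds plus 3 SD, cut at about 40% in these data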;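 note: peak over basal fluorescence ratio in a 140 s read after ATP addition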
CHRM1 PAM – human M1 muscarinic receptor positive allosteric modulators, primary screen, CHO-K1 cells, Fluo-8 calcium fluorescence, 1536-well; Muscarinic acetylcholine receptor M1 (Homo sapiens), P11229; CHO-K1 hM1, ACh EC20; 0% = ACh EC20, 100% = maximal ACh; activation, % at 3 µM; 360,000 tested, 0.088% active; in the data active = activation above about 19%, passing the limit was not always enough
Target sequence (P11229 whole entry, looked up): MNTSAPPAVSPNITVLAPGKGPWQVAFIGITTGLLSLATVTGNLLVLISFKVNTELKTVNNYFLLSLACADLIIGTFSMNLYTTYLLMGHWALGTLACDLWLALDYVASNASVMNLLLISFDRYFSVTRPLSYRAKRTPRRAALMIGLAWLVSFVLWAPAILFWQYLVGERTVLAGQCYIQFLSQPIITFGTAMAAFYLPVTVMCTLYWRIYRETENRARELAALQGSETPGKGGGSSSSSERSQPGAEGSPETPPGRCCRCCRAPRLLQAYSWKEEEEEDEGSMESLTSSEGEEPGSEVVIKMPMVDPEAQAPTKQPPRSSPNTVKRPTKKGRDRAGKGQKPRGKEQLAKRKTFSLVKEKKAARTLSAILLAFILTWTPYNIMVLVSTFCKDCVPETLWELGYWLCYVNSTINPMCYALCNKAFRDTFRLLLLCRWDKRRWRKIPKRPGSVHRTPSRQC
CHO-K1 Ca antag – nonselective inhibitor or artifact in parental CHO-K1 cells; inhibition, % at 3 µM; 360,000 tested, 0.6% active; ATP-induced calcium, Fluo-8 fluorescence;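 active = inhibition above a per-plate cutoff, the plate's mean sample inhibition plus 3 SD, cut at about 24% in these data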
CHRM1 antagonist – human M1 muscarinic receptor antagonists, primary screen, CHO-K1 cells, Fluo-8 calcium fluorescence, 1536-well; CHO-K1 hM1, ACh EC80 antagonist; inhibition, % at 3 µM; 360,000 tested, 1.3% active; AID 588852, 2011;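 active = percent inhibition above its own plate's cutoff, namely the mean of that plate's compound wells plus 3 SD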;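 note: peak over basal fluorescence ratio during 140 s after agonist addition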
M1 ag parental – counter-screen for M1 agonists: effect in parental CHO-K1 cells; activation, % at 3 µM; 360,000 tested, 0.48% active; AID 602248, 2012; Fluo-8 calcium fluorescence; scaled to maximal ATP response, vehicle zero; in the data active = activation above about 15%;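 note: untransfected CHO-K1 host cells lacking M1 receptor as counterscreen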
CHRM1 agonist – human M1 muscarinic receptor agonists, primary screen, Fluo-8 calcium fluorescence, CHO-K1 cells, HTS | Muscarinic acetylcholine receptor M1 (Homo sapiens), P11229 | CHO-K1 hM1, agonist mode; 0% DMSO, 100% acetylcholine EC100 | activation, % at 3 µM | 360,000 tested, 0.33% active | AID 588814, 2011;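 active = activation above the run's mean compound activation plus 3 SD, cut at about 16% in these data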;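 note: peak over basal fluorescence ratio within a 140 s kinetic read after compound addition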
Each line names hits and unclear results; the compound was inactive in the other large screens.

COc1ccc(-c2c[n+]3c(n2-c2ccccc2)SCC3)cc1	CHRM1 antagonist 62
Cc1cc(=O)oc2ccc(OCC(=O)N(Cc3ccc(F)cc3)Cc3ccco3)cc12	CHO-K1 Ca antag 37.5, CHRM1 antagonist 33.8
CC(C1=C(CCN(C)C)Cc2ccccc21)c1ccccn1 (stereo unspecified)	CHRM1 antagonist 77.4
CCOC(=O)C1=CN(Cc2ccco2)S(=O)(=O)N(CC)C1c1cccc(OC)c1 (stereo unspecified)	none
CCOCCCNC(=O)c1[nH]c(C)c(C(C)=O)c1C	CHO-K1 Ca antag 24
COc1cc(C(=O)N2CCN(S(=O)(=O)c3ccc(C)cc3C)CC2)ccc1OCC(=O)N1CCOCC1	none
Fc1ccccc1-c1csc(=Nc2cccnc2)n1CC1CCCO1 (stereo unspecified)	none
COc1ccc(OC)c(S(=O)(=O)NCC(c2ccco2)S(=O)(=O)c2ccccc2)c1 (stereo unspecified)	none
O=C(/C=C/c1ccccc1)CC(O)(c1ccccc1)C(F)(F)C(F)F (stereo unspecified)	CHRM1 antagonist 38, M1 ag parental 17
COc1ccccc1CNC(=O)CN1C(=O)NC2(CCOc3ccccc32)C1=O (stereo unspecified)	none
CN(C)C(C)(C)C#CCCCCC#CC(C)(C)N(C)C	none
CN(C)c1ccc(CNC(=O)C2(C)Cc3c(-c4cccc(C(N)=O)c4)ccnc3O2)cc1 (stereo unspecified)	none
CC(C)N(CCn1c(SCC(=O)N2CC(=O)Nc3ccccc32)nc2ccccc2c1=O)C(C)C	CHRM1 antagonist 61
COc1ccc(N/C(N)=N/c2nc(C)cc(C)n2)cc1	none
C=CS(=O)(=O)N(Cc1ccc(Cl)c(Cl)c1)C[C@@H](O)CO	none
C/C(=N\NC(=O)c1ccccc1)c1ccc(N2CCOCC2)cc1	none
Cc1cccc(C(C)C)c1NC(=O)c1ccc(CN(c2ccccc2)S(=O)(=O)c2ccccc2)cc1	CHO-K1 Ca antag 25.7
COC(=O)c1ccc(OC(=O)CN2C(=O)c3ccccc3C2=O)cc1	none
CN1CCN(C(c2cccc(Cl)c2)c2ccccc2Cl)CC1 (stereo unspecified)	CHRM1 antagonist 88
CC(=O)NC(CCc1ccc(Cl)c(Cl)c1)c1cccc(O)c(=O)c1 (stereo unspecified)	none
CCc1ccc(-c2cc(C)no2)cc1S(=O)(=O)NC(C)Cc1ccco1 (stereo unspecified)	none
COc1ccc(/C=N/OCC(=O)NCc2cccs2)c(OC)c1	CHRM1 PAM 36
COc1ccc(C(=O)NCCSCc2ccccc2C)cc1	CHO-K1 Ca antag 30.4
O=C(CSc1nnc(CNC(=O)c2cccs2)o1)NC1CCCCC1	CHO-K1 Ca antag 24.6
NNC(=O)c1ccc(CSc2cccc3cccnc23)cc1	CHRM1 agonist 29.4
CN(C)CCCN=C(NO)c1ccc(Cl)cc1Cl	CHRM1 agonist 49.9
NCc1ccccc1CS(=O)(=O)N1CCOCC1	none
O=c1cc(O)c2c(=O)n(-c3ccccc3)c3c(c2o1)CCCCCC3	CHO-K1 Ca antag 24
O=C(CC[C@H]1O[C@@H](n2ccc(=O)[nH]c2=O)[C@H](O)[C@@H]1O)N[C@H](Cc1ccccc1)C(=O)NCc1cccs1	none
COc1cc(CC(=O)OCC(=O)Nc2sccc2C(N)=O)cc(OC)c1OC	M1 ag parental 15.7
O=C1NC[C@@H](CCCCN2C[C@H](Cc3ccccc3)N(CC3CCCCC3)C(=O)C2=O)N(CC2CCCCC2)C1=O	M1 ag parental 35 (no result: CHRM1 PAM, CHRM1 antagonist, CHRM1 agonist)
CCN1CCN(c2ccc(S(=O)(=O)N3CCOCC3)cc2NC(=O)/C=C/c2ccc([N+](=O)[O-])cc2)CC1	none
O=C(NCCc1cccc(F)c1)C1CCN(S(=O)(=O)c2ccc(F)cc2)CC1	none
COc1ccccc1NC(=O)C1CCCCN1S(=O)(=O)c1ccc(F)cc1 (stereo unspecified)	none
CCCn1c(SCC(=O)NC2CCCC2)nc2c1c(=O)n(C)c(=O)n2C	none
COc1cc(/C=C2\SC(=S)N(NC(=O)c3ccccc3O)C2=O)ccc1O	CHRM1 agonist 20.3
CCN1CCN(c2ccc(NC(=O)c3ccc4c(c3)OCO4)cc2)CC1	none
Cc1c(C(=O)NCCC2=CCCCC2)oc2ccc(S(=O)(=O)N3CCC4(CC3)OCCO4)cc12	CHRM1 antagonist 35
CCC(C)N1C(=O)C2C(C(=O)Nc3cccc(OC)c3)C3C=CC2(O3)C1C(=O)NC1CCCCC1C (stereo unspecified)	CHO-K1 Ca antag 27.6
O=C1C2CCCCC2C(=O)N1c1ccc(NC2CCN(Cc3ccccc3)CC2)c([N+](=O)[O-])c1 (stereo unspecified)	CHRM1 antagonist 48
O=C(NCC1CCCO1)Nc1cc(Cl)cc(Cl)c1 (stereo unspecified)	CHO-K1 Ca antag 25
O=[N+]([O-])c1ccc(/C=C/C2=NN(c3ccccc3)C(c3ccco3)C2)o1 (stereo unspecified)	CHO-K1 Ca antag 39, CHRM1 antagonist 60, M1 ag parental 38, CHRM1 agonist 66
CCS(=O)(=O)Nc1ccc(C2=NN(S(=O)(=O)CC)C(c3cccs3)C2)cc1 (stereo unspecified)	none
NC(C(=O)O)C1ON=C(Cl)C1O (stereo unspecified)	none
CCOC(=O)C1CCN(Cc2ccc(N(C)C)cc2)CC1	CHO-K1 Ca antag 41
CN(C)CCCC1Sc2ccccc2Sc2ccccc21 (stereo unspecified)	CHRM1 antagonist 76.1
Cc1nn(-c2ccccc2)c(C)c1C(=O)OCC(=O)N(C)C1CCS(=O)(=O)C1 (stereo unspecified)	none
CCCCNC(=O)N1CCc2[nH]c3ccccc3c2C1	CHRM1 agonist 19.5
COC(=O)C(CCSC)NC(=O)c1cc2c(n(-c3ccc(C)cc3)c1=O)CCCC2=O (stereo unspecified)	none
C(=C\c1ccccc1)/CN1CCN(C(c2cccc3ccccc23)c2nnnn2-c2ccc3c(c2)OCCO3)CC1 (stereo unspecified)	none
COc1cc(N=Nc2ccc(C)cc2S(N)(=O)=O)c(C)cc1N	none
COc1ccc(C(=O)OCCc2sc[n+](CC(=O)c3ccccc3)c2C)cc1	CHRM1 antagonist 69.0
CCc1ccc(N2CC(C(=O)OCC(=O)N(CC)c3c(N)n(Cc4ccccc4)c(=O)[nH]c3=O)CC2=O)cc1 (stereo unspecified)	none
CCC1(C)N=C(N)Nc2nc3cc(C)c(C)cc3n21 (stereo unspecified)	none
CCOCCC(=O)Nc1ccc2c(c1)c(=O)n(C)n2Cc1cccc(C(F)(F)F)c1	CHRM1 PAM 32

Screening results (PubChem)
